From PubChem BioAssay (NCI)
About 79,000 compounds went through this panel and 15% of them were active in at least one assay; those are over-represented in the sample as a whole. Activity calls are given as the source filed them. Cut-off read from the data, not from the text of the source: active = growth inhibition above about 70%; inactive = the rest. Where a SMILES comes first, the peptide text is derived from it. [ ]: non-standard residue; d: D form. The star is where a group is joined. Cbz = O=C(OCc1ccccc1)*; Dha = C=C(N)C(=O)O

Assays:
[1] = NCI Yeast Anticancer Drug Screen. Data for the rad50 strain (AID 155);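 note: 0% = growth of vehicle-only cultures of the same strain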; settings: S. cerevisiae rad50 strain growth inhibition; at 50.0 µM; active compounds read high
Summary of the method: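 Growth of the mutant yeast was measured after compound exposure and referenced to vehicle-treated cultures.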

[2] = NCI Yeast Anticancer Drug Screen. Data for the mec2-1 strain (AID 157); settings: S. cerevisiae mec2-1 strain, at 50.0 µM, active compounds read high
Summary of the method: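 Yeast mec2-1 mutant treated with compound. Readout: growth inhibition vs vehicle controls.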

[3] = NCI Yeast Anticancer Drug Screen. Data for the sgs1 mgt1 strain (AID 161);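 note: 0% = growth of cultures given vehicle only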; settings: S. cerevisiae sgs1 mgt1 strain, at 50.0 µM, active compounds read high
Summary of the method: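 Genetically altered yeast, compound exposure, growth inhibition relative to vehicle.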

[4] = NCI Yeast Anticancer Drug Screen. Data for the cln2 rad14 strain (AID 165);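 note: 0% = growth equal to vehicle treated cultures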; settings: S. cerevisiae cln2 rad14 strain, at 50.0 µM, active compounds read high
Summary of the method: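 cln2 rad14 yeast strain; compound exposure; growth inhibition read vs vehicle controls.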

[5] = NCI Yeast Anticancer Drug Screen. Data for the bub3 strain (AID 167); settings: S. cerevisiae bub3 mutant strain, at 50.0 µM, active compounds read high
Summary of the method: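 Whole-cell yeast assay. The mutant strain was incubated with compounds, and growth inhibition was determined by comparison with vehicle-treated cells.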

[6] = NCI Yeast Anticancer Drug Screen. Data for the mlh1 rad18 strain (AID 175); settings: S. cerevisiae mlh1 rad18 strain growth inhibition; at 50.0 µM; active compounds read high
Summary of the method: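 Yeast w/ defined DNA-repair lesions; compound exposure; growth vs vehicle controls → % inhibition.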

Measured: growth inhibition

O=Cc1ccc(C=O)cc1
inactive: [1] 22.6% | [2] -3.35% | [3] 26.9% | [4] 11.9% | [5] 14.2% | [6] 32.5%

CC(O)CCC(C)O (configuration not stated)
inactive: [1] -19.1% | [2] -24.2% | [3] -4.5% | [4] -4.95% | [5] 1.85% | [6] 10.2%

CC12CCC(=O)C3C1CCCC32
inactive: [1] -0.45% | [2] -6.2% | [3] -13.9% | [4] 1.2% | [5] -2.15% | [6] -21.6%

O=C(NC(=O)c1cc(-c2ccccc2)n[nH]1)c1ccccc1
inactive: [1] -71.5% | [2] -10.1% | [3] -14.4% | [4] -6.3% | [5] -20.4% | [6] -10.8%

C/C(=N\NC(=O)c1ccncc1)c1cccc(F)c1
inactive: [1] -57% | [2] -20.9% | [3] -51.2% | [4] -48.7% | [5] -67.8% | [6] -38%

CC1=c2c(oc3cc(O)c(Nc4c(C)cc(O)cc4O)c(C)c23)=CC(=O)C1=Nc1c(C)cc(O)cc1O
inactive: [1] 17.9% | [2] 7.8% | [3] 0.45% | [4] -2.3% | [5] -35% | [6] 18.4%

Nc1ccccc1/C=C(\C(=O)O)c1ccccc1
inactive: [1] -19.9% | [2] -4.45% | [3] 14.8% | [4] 12.4% | [5] -0.6% | [6] 11.4%

CC(CO)(NC(=O)c1ccccc1)C(=O)O (configuration not stated)
inactive: [1] 13.4% | [2] 9.25% | [3] 22.5% | [4] 11.1% | [5] 3.45% | [6] 23.4%

O=c1c[n+]([O-])c2ccccc2n1O
inactive: [1] 10.8% | [2] -3.75% | [3] 3.75% | [4] -27.1% | [5] -5.7% | [6] 11.8%

C=C1C(=O)OC2CC(C)C3CC(O)OC(OCC)C3(C)CC12 (configuration not stated)
inactive: [1] 24.1% | [2] 20.3% | [3] 12.4% | [4] 22.8% | [5] 32.2% | [6] -16.8%

Clc1ccc(-c2nnc3n2NC(c2ccccc2)S3)c(Cl)c1 (configuration not stated)
inactive: [1] 2.7% | [2] -26% | [3] -13.8% | [4] 10.8% | [5] -18.9% | [6] -27.6%

O=C(NNc1ccccc1)NNc1ccccc1 (tested in a mixture with another compound)
inactive: [1] 11.1% | [2] -0.45% | [3] -0.9% | [4] 23.8% | [5] -12.2% | [6] 1.65%

CCN(CC)CCN(C(=Nc1ccccc1)N1CCCCC1)c1ccccc1
inactive: [1] 6.8% | [2] -35.2% | [3] -11.5% | [4] 19% | [5] 28.1% | [6] 19.4%

O=C(CCl)NCCc1ccccc1
inactive: [1] 17.5% | [2] 5.6% | [3] -0.4% | [4] 12.8% | [5] 24.8% | [6] 1.1%

CC(C)(C)C1CC[C@H]2c3c([nH]c4ccc(Br)cc34)[C@H]3C(=O)N(c4ccccc4)C(=O)[C@H]3[C@H]2C1 (some centres not stated)
inactive: [1] 18.4% | [2] -2.7% | [3] 27.2% | [4] 29.4% | [5] -0.15% | [6] 12.6%

O=C(Nc1ccc(Cl)c(Cl)c1)Oc1ccc2ccccc2c1
inactive: [1] 13.4% | [2] 24.9% | [3] 34.5% | [4] -0.35% | [5] 4.1% | [6] 61.1%

CO/C(N)=C(\C#N)N=Cc1cccs1
inactive: [1] 3.95% | [2] 4.6% | [3] 11.4% | [4] 5.1% | [5] -8.4% | [6] 9.9%

c1ccc2c(c1)CCOC2
inactive: [1] -0.4% | [2] 5.9% | [3] 3.45% | [4] 6.5% | [5] 8.55% | [6] -3.1%

COc1ccc(C(O)c2ncccc2C)cc1OC (configuration not stated)
inactive: [1] -0.3% | [2] 31.3% | [3] 20.1% | [4] -9.35% | [5] 24.8% | [6] 22.3%

C=CC(O)C(O)C=C (configuration not stated)
inactive: [1] 15.1% | [2] -9% | [3] 20.4% | [4] 8.25% | [5] 12.9% | [6] 17.2%

Oc1ccc2ccccc2c1C=NCc1c(O)ccc2ccccc12
inactive: [1] 3.5% | [2] -1.7% | [3] -11.2% | [4] -39.2% | [5] -43.6% | [6] 8.75%

O=C1OC(Nc2ccccc2)C(Cl)=C1Cl (configuration not stated)
inactive: [1] 38.1% | [2] 13.8% | [3] 22.5% | [4] 20.3% | [5] 6.2% | [6] -0.15%

OCC1OC(n2cnc3c([Se]Cc4ccccn4)ncnc32)C(O)C1O (configuration not stated)
inactive: [1] 40% | [2] -0.6% | [3] 32% | [4] -3.75% | [5] -3.4% | [6] 7.5%

COC1CCC(/C(C#N)=C/C2CCC(NC(C)=O)CC2)CC1 (configuration not stated)
inactive: [1] 3.95% | [2] 0.65% | [3] 25.9% | [4] 1% | [5] 22.1% | [6] 5.2%

C/C(=N/NC(=S)Nc1ccccc1Cl)c1cccc(/C(C)=N\NC(=S)Nc2ccccc2Cl)n1
inactive: [1] 39.4% | [2] 16.9% | [3] 39.8% | [4] 6.3% | [5] 32.1% | [6] 24.7%

NNC(=O)Cc1c[nH]c2ccccc12
inactive: [1] 7.1% | [2] 9.4% | [3] 5.85% | [4] -7.55% | [5] 6% | [6] 2.25%

O=C(Nc1ccc(Br)cc1)c1ccccc1
inactive: [1] 14.4% | [2] 20.9% | [3] 0.35% | [4] -31.5% | [5] 0.8% | [6] 22.1%

O=c1[nH][nH]c(=O)c2nc3c(nc12)c1nc2c(=O)[nH][nH]c(=O)c2nc1c1nc2c(=O)[nH][nH]c(=O)c2nc31
inactive: [1] -1.6% | [2] 21.4% | [3] 21.1% | [4] -2.55% | [5] -11.1% | [6] 8.2%

O=C(c1ccccc1)[C@H]1Nc2ccc(Cl)cc2[C@H]2CCC[C@@H]12
inactive: [1] -2.4% | [2] -30.2% | [3] 0.1% | [4] 10.2% | [5] -14.6% | [6] -17.1%

CCCCCCCCCCCc1cc(=O)n(-c2ccccc2)n1C
active: [1] 98.8% | [2] 99.2% | [3] 99.2% | [4] 98.4% | [5] 98.5% | [6] 99%

COC1=CC(=O)c2nc3ccccc3c3ccnc1c23
inactive: [4] 51.2%
active: [1] 87% | [2] 76.1% | [3] 83.2% | [5] 87.3% | [6] 87.2%

COc1cc(Cc2nccc3cc(OC)c(OC)cc23)c(N=NN(C)C)cc1OC
inactive: [1] -14.2% | [2] -7.6% | [3] -4.9% | [4] 5.45% | [5] -10.4% | [6] 8.35%

O=C(Nc1ccccc1)c1cc([N+](=O)[O-])cc([N+](=O)[O-])c1
inactive: [1] 9.25% | [2] 16.4% | [3] 15.3% | [4] -24.6% | [5] 9.55% | [6] 0.05%

CC(C)=CC1C(COC(=O)c2ccccc2Cl)C1(C)C (configuration not stated)
inactive: [1] 1% | [2] -8.3% | [3] -2.9% | [4] -27.9% | [5] -12.4% | [6] 18.8%

CCCCCCCCNC(C(=O)c1ccccc1)c1ccccc1 (configuration not stated)
inactive: [1] 10.1% | [2] 11.7% | [3] 16% | [4] 14% | [5] 14.2% | [6] 26.8%

C[N+](C)(C)C1=CC=CC=C1.Br[Br-]Br
inactive: [1] 22.5% | [2] -29.6% | [3] 0.15% | [4] 4.7% | [5] 11.6% | [6] -2.25%

C=C(NC(=O)C(C)NC(=O)OCc1ccccc1)C(=O)N1CCCC1C(=O)NC(C)C(=O)NC (configuration not stated) (Cbz-A[Dha]PA-NHMe; configuration not given here)
inactive: [1] 3% | [2] -3.95% | [3] -5.05% | [4] 3.4% | [5] -4.35% | [6] -2.4%

CCOC(=O)CC(C(=O)OCC)C(C(=O)OCC)C(=O)OCC (configuration not stated)
inactive: [1] 41.9% | [2] -4.1% | [3] 19.6% | [4] 3.4% | [5] 29.8% | [6] 13.6%

Cc1ccc(S(=O)(=O)OC2C3C4CCC5C3SC3C5C4C23)cc1 (configuration not stated)
inactive: [1] -5.3% | [2] -21.1% | [3] -3.65% | [4] 5.8% | [5] 6.6% | [6] 1.1%

O=C1Oc2ccccc2C(=O)C1=S1CCCC1
inactive: [1] 6.9% | [2] 12.1% | [3] 9.3% | [4] 18.6% | [5] 9.05% | [6] 14.6%

CCOC(=O)Sc1nccn1C
inactive: [1] 8.05% | [2] -19.2% | [3] 3.25% | [4] -4.7% | [5] -13.2% | [6] -0.45%

CSCCC(NCc1c(O)ccc2c(C)cc(=O)oc12)C(=O)O (configuration not stated)
inactive: [1] 16.5% | [2] 0.85% | [3] 14% | [4] 25.9% | [5] -1.05% | [6] 26.7%
